Measured values reported in PubChem BioAssay (Tox21).
Where “and” joins values, the source holds several entries; their conditions need not be identical. Identical values can stand only once. Inconclusive results are not listed. Calls of active or inactive are those of the source. Unless noted, the call rests on the fitted dose curve; in most records, active means well fitted curve in the direction sought with a large enough effect in the repeat runs; inconclusive means weak or mixed curves; inactive means no such curve, though single readings can be large; an effect the other way counts as inactive or inconclusive.

Experiments:
[1] = qHTS assay to identify small molecule agonists of the peroxisome proliferator-activated receptor delta (PPARd) signaling pathway - cell viability counter screen (AID 743211); further: nearly all actives have a fitted effect of over 55% in size; further: potency means the concentration at half of the fitted maximal effect
How it was run: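 qHTS cell viability: PPARd-bla HEK293H; 17 h cpd, 37C; CellTiter-Glo, luminescence at 30 min RT.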

[2] = biological target: Peroxisome proliferator-activated receptor delta (Homo sapiens) (UniProt Q03181); assay: qHTS assay to identify small molecule agonists of the peroxisome proliferator-activated receptor delta (PPARd) signaling pathway (AID 743212; calls by dose curve; further: on the % scale 0 is the no-effect control and ±100 the full control effect)
Peroxisome proliferator-activated receptor delta (Homo sapiens), sequence (Q03181 whole entry, looked up): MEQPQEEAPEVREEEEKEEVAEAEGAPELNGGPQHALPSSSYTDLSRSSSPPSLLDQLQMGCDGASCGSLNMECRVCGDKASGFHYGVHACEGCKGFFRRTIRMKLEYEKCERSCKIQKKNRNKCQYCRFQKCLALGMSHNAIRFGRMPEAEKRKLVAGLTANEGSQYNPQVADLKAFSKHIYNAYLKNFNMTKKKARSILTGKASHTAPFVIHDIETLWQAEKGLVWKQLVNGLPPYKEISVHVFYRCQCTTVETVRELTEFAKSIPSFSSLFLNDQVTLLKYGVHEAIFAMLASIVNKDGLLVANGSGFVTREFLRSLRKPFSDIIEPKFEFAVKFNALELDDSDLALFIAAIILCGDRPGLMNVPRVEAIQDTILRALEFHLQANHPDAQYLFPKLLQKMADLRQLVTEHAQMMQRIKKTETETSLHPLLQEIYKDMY
How it was run: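 A PPARd-bla HEK293H line with beta-lactamase under an Upstream Activator Sequence is treated with compounds at 37 C. Substrate loading for 2 h at room temperature precedes the fluorescence measurement.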

[3] = qHTS assay to identify small molecule antagonists of the peroxisome proliferator-activated receptor delta (PPARd) signaling pathway - cell viability counter screen (AID 743213); further: nearly all actives have a fitted effect of over 50% in size; further: potency means the concentration at half of the fitted maximal effect
How it was run: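 In this counter screen, HEK293H cells carrying a UAS-beta-lactamase reporter are co-treated with test compounds and 300 nM L165041 (final) for 17 h at 37 C; cell viability is quantified by CellTiter-Glo luminescence.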

[4] = biological target: Peroxisome proliferator-activated receptor delta (Homo sapiens) (UniProt Q03181); assay: qHTS assay to identify small molecule antagonists of the peroxisome proliferator-activated receptor delta (PPARd) signaling pathway (AID 743215; active means well fitted inhibition curve with a large enough effect in the signal ratio in the repeat runs, not every such curve was filed as active; the % refers to the signal ratio;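 further: cells stimulated with agonist L165041 at 300 nM final during compound exposure; series mostly up to about 62 µM; on the % scale 0 is the no-effect control and ±100 the full control effect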)
How it was run: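 PPARd UAS-bla HEK293H cells were pre-incubated 5 h at 37 C, then given test compounds in DMSO plus agonist L165041 (300 nM final). After 17 h at 37 C, beta-lactamase FRET substrate was added; fluorescence read after 2 h at room temperature.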

[5] = biological target: Bile acid receptor (Homo sapiens) (UniProt Q96RI1); assay: qHTS assay to identify small molecule antagonists of the farnesoid-X-receptor (FXR) signaling pathway (AID 743217; active means well fitted inhibition curve with a large enough effect in the signal ratio in the repeat runs, not every such curve was filed as active; the % refers to the signal ratio; further: on the % scale 0 is the no-effect control and ±100 the full control effect)
Bile acid receptor (Homo sapiens), sequence (Q96RI1 whole entry, looked up): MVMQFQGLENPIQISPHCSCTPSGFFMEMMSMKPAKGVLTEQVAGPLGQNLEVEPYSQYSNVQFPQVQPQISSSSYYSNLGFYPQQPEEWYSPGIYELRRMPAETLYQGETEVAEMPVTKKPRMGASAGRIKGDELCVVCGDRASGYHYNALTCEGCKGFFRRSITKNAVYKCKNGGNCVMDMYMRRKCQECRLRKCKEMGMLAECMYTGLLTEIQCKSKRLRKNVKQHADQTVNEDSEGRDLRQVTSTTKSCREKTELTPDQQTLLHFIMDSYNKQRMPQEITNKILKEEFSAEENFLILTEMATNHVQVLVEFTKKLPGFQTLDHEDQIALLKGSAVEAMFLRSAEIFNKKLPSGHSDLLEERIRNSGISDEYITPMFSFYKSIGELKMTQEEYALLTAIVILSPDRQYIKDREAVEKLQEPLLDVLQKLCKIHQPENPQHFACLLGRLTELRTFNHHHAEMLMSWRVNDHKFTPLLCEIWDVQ
How it was run: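 FXR-UAS-bla HEK 293T cells pre-incubated 5 h at 37 °C, then exposed to compounds with chenodeoxycholic acid (50 uM final) for 16 h at 37 °C. Beta-lactamase reporter read by LiveBLAzer B/G FRET substrate fluorescence after 2 h at room temperature.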

[6] = qHTS assay to identify small molecule agonists of the farnesoid-X-receptor (FXR) signaling pathway - cell viability counter screen (AID 743218); further: nearly all actives have a fitted effect of over 45% in size; further: potency means the concentration at half of the fitted maximal effect
How it was run: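 FXR-UAS-bla HEK 293T cells, plated 5 h at 37 C, were exposed to compounds for 16 h at 37 C. CellTiter-Glo was then added to the same wells as the bla readout; luminescence read after 30 min at room temperature.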

[7] = qHTS assay to identify small molecule antagonists of the farnesoid-X-receptor (FXR) signaling pathway - cell viability counter screen (AID 743221; active means well fitted cell-killing curve with a large enough effect in the repeat runs, not every such curve was filed as active; further: nearly all actives have a fitted effect of over 50% in size; further: potency means the concentration at half of the fitted maximal effect)
How it was run: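 After a 5 h settling period, FXR-bla HEK 293T cells receive compound and chenodeoxycholic acid (50 uM final) and incubate 16 h at 37 C; CellTiter-Glo luminescence, read after 30 min at room temperature, reports cell viability.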

[8] = biological target: Vitamin D3 receptor (Homo sapiens) (UniProt P11473); assay: qHTS assay to identify small molecule agonists of the vitamin D receptor (VDR) signaling pathway (AID 743222; calls by dose curve; further: on the % scale 0 is the no-effect control and ±100 the full control effect)
Vitamin D3 receptor (Homo sapiens), sequence (P11473 whole entry, looked up): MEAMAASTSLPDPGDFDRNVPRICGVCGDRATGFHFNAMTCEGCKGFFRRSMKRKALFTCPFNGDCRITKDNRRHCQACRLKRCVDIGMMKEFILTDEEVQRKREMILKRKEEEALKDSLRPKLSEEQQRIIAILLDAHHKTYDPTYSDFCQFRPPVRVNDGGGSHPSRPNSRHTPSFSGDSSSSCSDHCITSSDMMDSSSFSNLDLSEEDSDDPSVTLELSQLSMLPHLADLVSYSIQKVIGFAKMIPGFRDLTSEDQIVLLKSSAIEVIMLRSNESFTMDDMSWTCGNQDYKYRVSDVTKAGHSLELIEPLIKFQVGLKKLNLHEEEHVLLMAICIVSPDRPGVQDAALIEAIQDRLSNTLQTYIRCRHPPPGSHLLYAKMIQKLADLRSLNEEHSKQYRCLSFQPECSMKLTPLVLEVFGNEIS
How it was run: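 VDR-bla cells were plated 4 h at 37C/5% CO2, then exposed to compounds in DMSO for 16 h. After LiveBLAzer B/G FRET substrate addition and 2 h at room temperature, beta-lactamase reporter fluorescence was read.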

[9] = biological target: Vitamin D3 receptor (Homo sapiens) (UniProt P11473); assay: qHTS assay to identify small molecule antagonists of the vitamin D receptor (VDR) signaling pathway (AID 743223; active means well fitted inhibition curve with a large enough effect in the signal ratio in the repeat runs, not every such curve was filed as active; the % refers to the signal ratio; further: on the % scale 0 is the no-effect control and ±100 the full control effect)
How it was run: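 Reporter line VDR-bla; stimulus 1alpha,25-(OH)2 vitamin D3, 3 nM final; compound co-addition, 16 h 37C/5% CO2; LiveBLAzer B/G substrate 2 h RT; fluorescence intensity.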

[10] = qHTS assay to identify small molecule agonists of the vitamin D receptor (VDR) signaling pathway - cell viability counter screen (AID 743224); further: nearly all actives have a fitted effect of over 50% in size; further: potency means the concentration at half of the fitted maximal effect
How it was run: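 VDR-bla cells were preincubated 4 h at 37C/5% CO2, then exposed to compounds for 16 h. After the 2 h room-temperature bla FRET read, CellTiter-Glo was added to the same wells and luminescence read after 30 min.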

[11] = qHTS assay to identify small molecule antagonists of the vitamin D receptor (VDR) signaling pathway - cell viability counter screen (AID 743225); further: nearly all actives have a fitted effect of over 50% in size; further: potency means the concentration at half of the fitted maximal effect
How it was run: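 Parallel cytotoxicity test: VDR-UAS-bla HEK 293T, 3 nM (final) 1-alpha,25-dihydroxyvitamin D3 with test compound, 16 h, 37C. Endpoint is CellTiter-Glo luminescence in the same wells.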

[12] = qHTS assay to identify small molecule agonists of the NFkB signaling pathway - cell viability counter screen (AID 1159515; calls by dose curve; further: nearly all actives have a fitted effect of over 55% in size; further: potency means the concentration at half of the fitted maximal effect)
How it was run: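 NFkB-bla ME-180 cells, 2,000/well, were plated overnight at 37 C, 5% CO2, then exposed to compounds in DMSO for 5 hr. After the bla FRET read, CellTiter-Glo was added to the same wells; luminescence was read after 30 min at room temperature.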

[13] = qHTS assay to identify small molecule agonists of the endoplasmic reticulum stress response signaling pathway (AID 1159516; active means well fitted activation curve with a large enough effect in the signal ratio in the repeat runs, not every such curve was filed as active; the % refers to the signal ratio; further: potency means the concentration at half of the fitted maximal effect)
How it was run: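 CellSensor ESRE-bla HeLa cells, carrying a beta-lactamase reporter driven by the ER stress response element, were plated overnight and exposed to compounds for 5 hr at 37 C. Reporter activity was read as FRET substrate fluorescence after 2 hr at room temperature.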

[14] = qHTS assay to identify small molecule agonists of the endoplasmic reticulum stress response signaling pathway - cell viability counter screen (AID 1159517; calls by dose curve)
How it was run: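 CellTiter-Glo was added to wells already read for beta-lactamase FRET, and luminescence was recorded 30 min later. Cells: ESRE-bla HeLa, 1,500 per well, compound exposure 5 hr at 37 C.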

[15] = qHTS assay to identify small molecule agonists of the AP-1 signaling pathway - cell viability counter screen (AID 1159525; calls by dose curve; further: nearly all actives have a fitted effect of over 55% in size; further: potency means the concentration at half of the fitted maximal effect)
How it was run: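 ME-180 AP-1-bla, 2500 cells/well, Opti-MEM + 0.5% dialyzed FBS; overnight 37 °C; cpd 15-pt titration, 5 h 37 °C; CellTiter-Glo 30 min RT; luminescence read; normalised to TOAB and DMSO controls.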

[16] = qHTS assay to identify small molecule agonists of the AP-1 signaling pathway (AID 1159526; calls by dose curve; further: potency means the concentration at half of the fitted maximal effect)
[17] = biological target: Bile acid receptor (Homo sapiens) (UniProt Q96RI1); assay: qHTS assay to identify small molecule agonists of the farnesoid-X-receptor (FXR) signaling pathway (AID 743220; active means well fitted activation curve with a large enough effect in the signal ratio in the repeat runs, not every such curve was filed as active; the % refers to the signal ratio; further: potency means the concentration at half of the fitted maximal effect)
How it was run: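 Beta-lactamase reporter under UAS control in GeneBLAzer FXR HEK 293T cells (5000/well) measured with LiveBLAzer FRET substrate after 2 h at room temperature. Compound exposure lasted 16 h at 37C.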

[18] = qHTS assay to identify small molecule antagonists of the retinoid-related orphan receptor gamma (ROR-gamma) signaling pathway - cell viability counter screen (AID 1159520); further: nearly all actives have a fitted effect of over 50% in size; further: potency means the concentration at half of the fitted maximal effect
How it was run: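 Tet-on ROR gamma CHO cells (1,000/well) were plated 4 hr, given compounds in DMSO for 2 hr at 37 C, then induced with 1 uM final doxycycline for 16 hr. Viability was read as ATP by CellTiter-Glo luminescence after 30 min.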

[19] = biological target: Retinoic acid receptor RXR-alpha (Homo sapiens) (UniProt P19793); assay: qHTS assay to identify small molecule agonists of the RXR signaling pathway (AID 1159527; calls by dose curve; further: on the % scale 0 is the no-effect control and ±100 the full control effect; nearly all actives have a fitted effect of over 35% in size)
Retinoic acid receptor RXR-alpha (Homo sapiens), sequence (P19793 whole entry, looked up): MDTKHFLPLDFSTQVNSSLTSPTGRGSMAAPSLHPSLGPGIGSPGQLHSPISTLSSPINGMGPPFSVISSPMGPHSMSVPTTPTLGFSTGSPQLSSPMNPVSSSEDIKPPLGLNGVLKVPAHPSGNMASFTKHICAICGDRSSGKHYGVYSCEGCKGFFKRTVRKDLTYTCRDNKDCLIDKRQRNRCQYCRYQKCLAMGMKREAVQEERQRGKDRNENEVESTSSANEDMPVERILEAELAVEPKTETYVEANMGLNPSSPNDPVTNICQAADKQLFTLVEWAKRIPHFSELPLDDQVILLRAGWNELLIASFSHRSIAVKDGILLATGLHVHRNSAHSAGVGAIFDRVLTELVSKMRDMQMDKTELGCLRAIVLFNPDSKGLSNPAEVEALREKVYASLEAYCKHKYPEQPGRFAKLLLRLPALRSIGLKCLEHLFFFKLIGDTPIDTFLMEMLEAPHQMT
How it was run: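 16 hr incubation of compound-treated RXR-alpha-UAS-bla HEK 293T cells (2% charcoal-stripped FBS, 37 C) preceded a 2 hr room-temperature LiveBLAzer FRET substrate step and blue/green fluorescence measurement.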

[20] = biological target: Nuclear receptor ROR-gamma (Homo sapiens) (UniProt P51449); assay: qHTS assay to identify small molecule antagonists of the retinoid-related orphan receptor gamma (ROR-gamma) signaling pathway (AID 1159521; further: nearly all actives have a fitted effect of over 50% in size; further: potency means the concentration at half of the fitted maximal effect)
How it was run: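 Decreased RORE-driven luciferase luminescence indicates antagonism. Tet-on RORγ CHO cells received compound, then 1 uM final doxycycline 2 h later; signal read after 16 h incubation.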

C/C=C/C=C/COC(=O)C(C)C
inactive: Potency [1] | Potency [2] | Potency [3] | Potency [4] | Potency [5] | Potency [6] | Potency [7] | Potency [8] | Potency [9] | Potency [10] | Potency [11] | Potency [12] | Potency [13] | Potency [14] | Potency [15] | Potency [16]

CC(=O)c1ccc(C(C)=O)cc1
inactive: Potency [1] | Potency [2] | Potency [3] | Potency [4] | Potency [5] | Potency [6] | Potency [17] | Potency [11] | Potency [12] | Potency [13] | Potency [18] | Potency [15] | Potency [16] | Potency [19]

Nc1ccc(Oc2ccc(Cl)cc2)cc1
inactive: Potency [2] | Potency [3] | Potency [4] | Potency [5] | Potency [6] | Potency [17] | Potency [7] | Potency [9] | Potency [10] | Potency [11] | Potency [12] | Potency [13] | Potency [18] | Potency [20] | Potency [15] | Potency [16]

c1ccsc1
inactive: Potency [1] | Potency [2] | Potency [3] | Potency [4] | Potency [6] | Potency [7] | Potency [10] | Potency [11] | Potency [12] | Potency [13] | Potency [18] | Potency [20] | Potency [15] | Potency [16]

Clc1nnc(Cl)c2ccccc12
inactive: Potency [1] | Potency [2] | Potency [3] | Potency [4] | Potency [6] | Potency [7] | Potency [8] | Potency [9] | Potency [10] | Potency [12] | Potency [13] | Potency [18] | Potency [20] | Potency [15] | Potency [16]

CCCCOC(=O)CO
inactive: Potency [1] | Potency [2] | Potency [3] | Potency [4] | Potency [6] | Potency [7] | Potency [10] | Potency [12] | Potency [13] | Potency [18] | Potency [20] | Potency [15] | Potency [16] | Potency [19]

CC(C)NC[C@@H](O)COc1ccc(CC(N)=O)cc1
inactive: Potency [1] | Potency [3] | Potency [6] | Potency [7] | Potency [9] | Potency [10] | Potency [11] | Potency [12] | Potency [13] | Potency [18] | Potency [20] | Potency [15] | Potency [16]

CCCC(=O)OCOC(=O)C1=C(C)NC(C)=C(C(=O)OC)C1c1cccc(Cl)c1Cl (stereo not given)
inactive: Potency [1] | Potency [3] | Potency [6] | Potency [7] | Potency [8] | Potency [9] | Potency [10] | Potency [11] | Potency [12] | Potency [13] | Potency [18] | Potency [20] | Potency [15] | Potency [16] | Potency [19]

CC(C)Cn1cnc2c(N)nc3ccccc3c21
inactive: Potency [1] | Potency [2] | Potency [3] | Potency [4] | Potency [5] | Potency [6] | Potency [17] | Potency [7] | Potency [10] | Potency [11] | Potency [12] | Potency [13] | activity, negative = cytotoxicity [18] -2.84% [at 19 µM] | activity change, negative = inhibition [20] 5.43% [at 19 µM] | viability change, negative = cytotoxic [15] 9.4% [at 15.8 µM] | activation [19] 13.7% [at 15.8 µM]

OC[C@@H](O)[C@@H](O)CO
inactive: Potency [1] | Potency [2] | Potency [3] | Potency [4] | Potency [6] | Potency [7] | Potency [10] | Potency [11] | Potency [12] | Potency [13] | Potency [18] | Potency [15] | Potency [16] | Potency [19]

CCCC[P+](C)(CCCC)CCCC
inactive: Potency [1] | Potency [2] | Potency [3] | Potency [4] | Potency [5] | Potency [6] | Potency [17] | Potency [7] | Potency [8] | Potency [9] | Potency [10] | Potency [11] | Potency [12] | Potency [13] | Potency [18] | Potency [15] | Potency [16] | Potency [19]

C=CCCC(=O)/C=C/C1C(C)=CCCC1(C)C (stereo not given)
inactive: Potency [1] | Potency [2] | Potency [3] | Potency [6] | Potency [7] | Potency [10] | Potency [11] | Potency [12] | Potency [13] | Potency [18] | Potency [15] | Potency [16] | Potency [19]

O=C(O)c1cc(O)c2ccccc2c1O
inactive: Potency [2] | Potency [5] | Potency [7] | Potency [13]
active: Potency [10] 38.9 µM | Potency [12] 21.9 µM | Potency [18] 17.2 µM | Potency [20] 13.7 µM | Potency [15] 4.9 µM

COc1cc(/C=C/c2ccccc2)oc(=O)c1
inactive: Potency [1] | Potency [3] | Potency [4] | Potency [6] | Potency [7] | Potency [10] | Potency [11] | Potency [12] | Potency [13] | Potency [18] | Potency [20] | Potency [15] | Potency [16]

Cc1ccc(O)c(N)c1
active: Potency [10] 19.5 µM | Potency [16] 55 µM
inactive: Potency [5] | Potency [6] | Potency [7] | Potency [11] | Potency [12] | Potency [13] | Potency [18] | Potency [20] | Potency [15]

Cc1ccc(N/N=c2\c(=O)cc/c(=N\Nc3ccc(S(=O)(=O)O)cc3)c2=O)c(C)c1
inactive: Potency [1] | Potency [3] | Potency [5] | Potency [6] | Potency [17] | Potency [7] | Potency [10] | Potency [11] | Potency [12] | Potency [13] | Potency [18] | Potency [20] | Potency [15] | Potency [16] | Potency [19]

Cc1c2ccccc2c(C)c2c1ccc1ccccc12
inactive: Potency [15]
active: Potency [1] 48.5 µM and 38.9 µM | Potency [3] 21.9 µM | Potency [6] 21.9 µM | Potency [17] 48.5 µM | Potency [7] 43.6 µM | Potency [10] 43.2 µM and 27.5 µM | Potency [11] 43.2 µM and 19.5 µM | Potency [12] 12.2 µM | Potency [13] 43.2 µM | Potency [18] 60.5 µM and 27.3 µM | Potency [20] 24.1 µM and 21.7 µM

OCC(F)(F)F
inactive: Potency [1] | Potency [2] | Potency [4] | Potency [5] | Potency [6] | Potency [17] | Potency [7] | Potency [8] | Potency [9] | Potency [10] | Potency [11] | Potency [12] | Potency [13] | Potency [18] | Potency [20] | Potency [15] | Potency [19]
